Experimental data as given in PubChem BioAssay AID2284075 (EPA ToxCast).
Active and inactive are the calls of the source. Rule for the calls: active = hit-call score of the fitted dose curve at least 0.9, where 1 is the maximum; inactive = score below 0.9.

Molecular target: human Aurora-A (AURKA) Other Protein Kinase, AURKA (gene 6790) (UniProt O14965)
Experiment: ERF_FR_ENZ_hAURKA: Eurofins (ERF) Enzymatic Radiometric [10 uM ATP] KinaseProfiler LeadHunter Assay for human Aurora-A (AURKA) Other Protein Kinase
Method: ERF_FR_ENZ_hAURKA is a biochemical, single-readout assay that uses extracted gene-proteins in a cell-free assay. Measurements were taken 0.25 hour after chemical dosing in a 96-well plate. See Aurora-A Human Other Protein Kinase Enzymatic LANCE Assay [Km ATP], Cerep.ERF_FR_ENZ_hAURKA is an assay component calculated from the ERF_FR_ENZ_hAURKA assay. It is designed to measure enzyme activity using a type of enzyme reporter as detected by fluorescence intensity with LANCE technology.Data from the assay component ERF_FR_ENZ_hAURKA was analyzed at the assay endpoint, ERF_FR_ENZ_hAURKA, in the positive analysis fitting direction relative to DMSO as the negative control and baseline of activity. Using a type of enzyme reporter, loss-of-signal activity can be used to understand changes in enzymatic activity as they relate to gene AURKA. To generalize the intended target to other relatable targets, this assay endpoint is annotated to the kinase intended target family, where the subfamily is serine/threonine kinase.
Aurora-A (h) is incubated with 8 mM MOPS pH 7.0, 0.2 mM EDTA, 200 uM LRRASLG (Kemptide), 10 mM MgAcetate and [gamma-33P]-ATP (specific activity and concentration as required). The reaction is initiated by the addition of the Mg/ATP mix. After incubation for 40 minutes at room temperature, the reaction is stopped by the addition of phosphoric acid to a concentration of 0.5%. […]

Chain of human Aurora-A (AURKA) Other Protein Kinase, AURKA (gene 6790) (O14965 whole entry, looked up): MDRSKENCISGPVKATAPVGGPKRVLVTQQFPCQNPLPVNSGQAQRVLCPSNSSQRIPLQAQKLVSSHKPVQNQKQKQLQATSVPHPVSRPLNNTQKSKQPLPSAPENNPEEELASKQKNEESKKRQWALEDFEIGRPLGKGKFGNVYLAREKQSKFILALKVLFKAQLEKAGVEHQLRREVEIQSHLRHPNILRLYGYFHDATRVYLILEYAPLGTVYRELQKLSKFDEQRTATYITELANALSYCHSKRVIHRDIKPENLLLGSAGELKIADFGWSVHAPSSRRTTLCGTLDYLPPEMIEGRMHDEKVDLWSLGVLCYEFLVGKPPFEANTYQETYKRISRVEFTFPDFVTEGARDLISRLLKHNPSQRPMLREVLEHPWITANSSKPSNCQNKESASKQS

SMILES	outcome
O=C(/C=C/c1ccc(O)cc1)CC(=O)/C=C/c1ccc(O)cc1	inactive
